From PubChem BioAssay (NCI)
This is part of a sample that, as a whole, favours compounds with a hit. Of some 83,000 tested, about 20% had one in any assay.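 How to read the values: 0–100, growth inhibition (40 = 60% inhibited); 0, no net growth; -100 to 0, cell death (-40 = 40% of starting cells died; -100 = all dead).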 The source made the active and inactive calls. Rule for the calls: active = growth percent below 10; inactive = the rest.

Experiments:
Experiment in all cases: NCI-60 one-dose screen, 48 h (100 = growth as untreated, 0 = no growth, -100 = all killed)
Settings in all cases: 10 µM unless noted
[1] = tested on: NCI-H23 lung
[2] = tested on: NCI-H226 lung
[3] = tested on: NCI-H322M lung
[4] = tested on: HOP-62 NSCLC
[5] = tested on: NCI-H460 lung
[6] = tested on: HOP-92 NSCLC
[7] = tested on: NCI-H522 lung
[8] = tested on: A549/ATCC NSCLC
[9] = tested on: 786-0 renal
[10] = tested on: COLO 205 colon
[11] = tested on: DU-145 prostate
[12] = tested on: K-562 leukemia
[13] = tested on: MALME-3M melanoma
[14] = tested on: MDA-MB-231 breast
[15] = tested on: RXF 393 renal
[16] = tested on: SF-268 CNS
[17] = tested on: SF-295 CNS
[18] = tested on: SF-539 CNS
[19] = tested on: UACC-257 melanoma
[20] = tested on: M14 melanoma

Measured: growth

O=C(Nc1ccccc1Cl)c1ccc(NC2=C(Cl)C(=O)N(C3CCCCC3)C2=O)cc1
inactive: [2] 97.1% [30 µM] | [3] 16.2% [30 µM] | [4] 88.4% [30 µM] | [5] 32.8% [30 µM] | [7] 70.3% [30 µM] | [8] 94% [30 µM] | [9] 69.9% [30 µM] | [10] 66.6% [30 µM] | [11] 28.8% [30 µM] | [12] 25.3% [30 µM] | [13] 80.6% [30 µM] | [14] 85.4% [30 µM] | [16] 60.5% [30 µM] | [17] 21.6% [30 µM] | [18] 82% [30 µM] | [19] 54.9% [30 µM] | [20] 92.6% [30 µM]
active: [1] -24.1% [30 µM] | [6] -16.8% [30 µM] | [15] -12.1% [30 µM]

N#Cc1c(-c2ccc(Cl)cc2)nc(N=Nc2c(O)[nH]c3ccc(Cl)cc23)nc1N1CCOCC1
inactive: [1] 84.8% | [2] 85.6% | [3] 96.5% | [4] 96.3% | [5] 98.4% | [6] 89.5% | [7] 93.6% | [8] 102% | [9] 103% | [10] 105% | [11] 103% | [12] 116% | [13] 88.8% | [14] 82.9% | [15] 95.7% | [16] 95.8% | [17] 102% | [18] 97.8% | [19] 107% | [20] 93.6%

O=C(N=Nc1c(O)[nH]c2ccccc12)c1cc(-c2ccccc2)on1
inactive: [1] 95.8% | [2] 96.8% | [3] 111% | [4] 102% | [5] 102% | [6] 96.2% | [7] 90.7% | [8] 107% | [9] 104% | [10] 122% | [11] 113% | [12] 104% | [13] 100% | [14] 93.1% | [15] 118% | [16] 101% | [17] 98.2% | [18] 97.4% | [19] 106% | [20] 104%

CCOC(=O)n1cc(-c2nonc2-c2cn(C)c3ncccc23)c2ccccc21
inactive: [1] 79.2% | [2] 58.7% | [3] 87.3% | [4] 87.8% | [5] 64.2% | [6] 66.1% | [7] 71.1% | [8] 82% | [9] 88.8% | [10] 93% | [11] 97.1% | [12] 40.6% | [13] 84.4% | [14] 63.8% | [15] 81.7% | [16] 82.2% | [17] 82.8% | [18] 92.3% | [19] 98% | [20] 90.1%

O=C(C(=O)c1ccc2c(c1)OCO2)c1ccc2c(c1)OCO2
inactive: [1] 111% | [2] 99.9% | [3] 122% | [4] 101% | [5] 96.6% | [6] 101% | [7] 102% | [8] 99.1% | [9] 109% | [10] 109% | [11] 111% | [12] 108% | [13] 104% | [14] 100% | [15] 105% | [16] 99% | [17] 120% | [18] 114% | [19] 87.8% | [20] 101%

O=C1c2cc3c(cc2-c2c1c1cc(F)c(F)cc1c(=O)n2CCCn1ccnc1)OCO3
active: [1] -11.2% | [2] -59.4% | [4] 1.96% | [5] -26% | [6] -7.1% | [7] -26.9% | [8] -93.5% | [9] 8.02% | [10] -4.37% | [11] 9.97% | [12] 8.61% | [13] -4.79% | [15] -22.4% | [17] -12.4% | [18] -19.7% | [19] -28.9% | [20] 8.25%
inactive: [3] 14.5% | [14] 13.9% | [16] 13.4%

O=C(O)c1ccc(N=CC(=O)c2ccc(-c3ccccc3)cc2)cc1
inactive: [1] 93.6% | [2] 83.9% | [3] 105% | [4] 103% | [5] 104% | [6] 84.2% | [7] 87.2% | [8] 92.1% | [9] 104% | [10] 111% | [11] 112% | [12] 116% | [13] 97.7% | [14] 101% | [15] 118% | [16] 109% | [17] 104% | [18] 104% | [19] 93.1% | [20] 94.1%

CCCCCCN(CCCCCC)CCC(O)c1ccc2ccccc2c1 (stereo not given)
active: [6] 2.35%
inactive: [1] 45.3% | [2] 79.2% | [3] 80.9% | [4] 101% | [5] 51.5% | [7] 60.2% | [8] 74.5% | [9] 54.1% | [10] 39.5% | [11] 74.3% | [12] 27.9% | [13] 68.5% | [14] 42.4% | [15] 46.7% | [16] 73.3% | [17] 52.5% | [18] 61.9% | [19] 85.3% | [20] 50.2%

COc1cccc(Nc2nc(SC)nc(-c3cccc([N+](=O)[O-])c3)c2C#N)c1
inactive: [1] 78.3% | [2] 19.3% | [3] 74% | [4] 27% | [5] 41.7% | [6] 62.9% | [7] 72.1% | [8] 28% | [9] 36.4% | [10] 82.1% | [11] 81.4% | [12] 85.4% | [13] 72.7% | [14] 65.8% | [15] 68.2% | [16] 88% | [17] 62.6% | [18] 81.4% | [19] 88.5% | [20] 83.4%

NNCCc1ccc(NC(=O)CCCc2ccc(/C=C/C(=O)NO)cc2)cc1
active: [12] 7.74%
inactive: [1] 64.9% | [2] 36% | [3] 64% | [4] 32.8% | [5] 62.8% | [6] 28.8% | [7] 16.6% | [8] 76.4% | [9] 71.3% | [10] 71.2% | [11] 72.6% | [13] 39.4% | [14] 42.3% | [15] 63.6% | [16] 45.3% | [17] 77.7% | [18] 53.3% | [19] 51.7% | [20] 61.1%

Cc1ccc2c(C(C[N+](=O)[O-])c3ccco3)c(-c3ccccc3)[nH]c2c1 (stereo not given)
active: [7] -11.7% | [17] 7.56% | [20] 7.34%
inactive: [1] 51.3% | [2] 46.5% | [3] 53.3% | [4] 24% | [5] 13.9% | [6] 39.9% | [8] 33.3% | [9] 31.2% | [10] 21.8% | [11] 49.6% | [12] 11.5% | [13] 47.1% | [14] 41.8% | [15] 35.2% | [16] 37.8% | [18] 20.4% | [19] 43.4%

C#CCOc1ccc2ncnc(Nc3cccc(CNC(=O)CCl)c3)c2c1
active: [7] -47.7% [8.25 µM]
inactive: [1] 44.5% [8.25 µM] | [2] 27.7% [8.25 µM] | [3] 71.3% [8.25 µM] | [4] 13.1% [8.25 µM] | [5] 61.3% [8.25 µM] | [6] 54% [8.25 µM] | [8] 53.3% [8.25 µM] | [9] 25.7% [8.25 µM] | [10] 68.2% [8.25 µM] | [11] 57.9% [8.25 µM] | [12] 29.5% [8.25 µM] | [13] 68.8% [8.25 µM] | [14] 53.4% [8.25 µM] | [15] 14% [8.25 µM] | [16] 39.7% [8.25 µM] | [17] 92% [8.25 µM] | [18] 54.8% [8.25 µM] | [19] 58.7% [8.25 µM] | [20] 61.7% [8.25 µM]

Nc1n[nH]c2ccc([C@@H]3Nc4cc5c(cc4[C@H]4C6CCC(C6)[C@@H]34)C(=O)NC5)cc12 (stereo not given in full)
active: [2] 4.99% | [5] 1.7% | [10] -40.1% | [11] -17.9% | [12] 7.25% | [18] -24.9% | [20] 7.72%
inactive: [1] 28.3% | [3] 42.1% | [4] 39.4% | [6] 75.3% | [7] 16.9% | [8] 26.4% | [9] 17.3% | [13] 49.8% | [14] 37.9% | [15] 27.1% | [16] 22.8% | [17] 10.8% | [19] 76.7%

O=C1Nc2c(ccc(Cl)c2Cl)/C1=C\c1ccc(C(F)(F)F)cc1
inactive: [1] 68.8% | [2] 59.1% | [3] 75.5% | [4] 87.3% | [5] 89.7% | [6] 57.8% | [7] 76.4% | [8] 84.1% | [9] 90.7% | [10] 100% | [11] 97.3% | [12] 32.8% | [13] 96.5% | [14] 81.9% | [15] 77.4% | [16] 91.6% | [17] 77.2% | [18] 88.1% | [19] 97.5% | [20] 98%

CC1=C[C@H]2c3c(c(O)c(O)c4oc5ccccc5c(=O)c34)[C@H](c3cc(O)c(O)c4oc5ccccc5c(=O)c34)[C@H]2C(C)(C)C1
inactive: [3] 18.7% | [10] 10.7% | [11] 14.9% | [14] 12.1%
active: [1] -4.58% | [2] -14.4% | [4] -9.58% | [5] -37.6% | [6] -5.31% | [7] -18.3% | [8] -11.8% | [9] -76.6% | [12] 3.25% | [13] -1.47% | [15] 7.55% | [16] 5.33% | [17] -33.4% | [18] -5.05% | [19] 7.1% | [20] -70.4%
